Data on 57 compounds can be found in PubChem BioAssay AID504411 (The Scripps Research Institute Molecular Screening Center, 2011).

The campaign covered roughly 340,000 compounds. About 200 (0.059%) were called active. The sample holds actives, similar compounds and a random draw of the others, so the mix is not that of the screen. A number with no mark means an inactive call. Rule as the data show it: active = inhibition above about 34%; inactive = the rest.

Sequence of Diacylglycerol lipase-beta (Homo sapiens) (Q8NCG7 whole entry, looked up): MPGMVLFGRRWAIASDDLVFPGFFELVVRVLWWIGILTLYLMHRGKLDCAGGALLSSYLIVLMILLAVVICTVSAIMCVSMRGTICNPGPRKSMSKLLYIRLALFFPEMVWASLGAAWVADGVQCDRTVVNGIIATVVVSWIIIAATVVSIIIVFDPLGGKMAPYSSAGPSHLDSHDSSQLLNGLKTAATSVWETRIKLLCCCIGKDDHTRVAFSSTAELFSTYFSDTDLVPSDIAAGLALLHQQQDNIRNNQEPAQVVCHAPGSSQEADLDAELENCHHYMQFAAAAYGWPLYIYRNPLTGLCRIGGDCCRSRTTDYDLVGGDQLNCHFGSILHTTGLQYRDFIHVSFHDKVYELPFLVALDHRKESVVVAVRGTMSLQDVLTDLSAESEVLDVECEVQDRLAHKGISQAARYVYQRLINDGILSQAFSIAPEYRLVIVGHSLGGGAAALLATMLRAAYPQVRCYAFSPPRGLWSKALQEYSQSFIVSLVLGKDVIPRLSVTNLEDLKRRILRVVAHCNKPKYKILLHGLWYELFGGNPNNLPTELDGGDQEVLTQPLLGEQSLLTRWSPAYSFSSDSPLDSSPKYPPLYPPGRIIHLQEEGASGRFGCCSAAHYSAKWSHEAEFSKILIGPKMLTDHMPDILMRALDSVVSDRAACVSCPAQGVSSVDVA

This test concerns the target Diacylglycerol lipase-beta (Homo sapiens) (UniProt Q8NCG7). Description: DAGLB lipase inhibitors, primary screen, biochemical, fluorescence, HTS (AID 504411).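 Also: 0% = enzyme with vehicle and 100% = wells lacking enzyme.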 The note with it: HEK293T DAGLB membrane lysate, EnzChek fluorogenic substrate; at 5.17 µM; stronger effect = higher value.
Consider `COCc1cc(C)n(CC(=O)NCC2CCCO2)c(=O)c1C#N` (configuration not stated), for which the inhibition is 0.87%.
To `Cc1c(CCO)c(=O)[nH]n1C(=O)c1c(F)cccc1F` belongs -0.98%; to `COC(=O)c1cccc(N2C(=O)C3C4C=CC(CC4)C3C2=O)c1` (configuration not stated), -2.32%.
To `O=C(NNc1c2ccccc2nc2ccccc12)c1cc2ccccc2cc1O` belongs 64% (active); to `COc1ccc(S(=O)(=O)N/N=C\c2ccc(OC)c(COc3ccc(C)cc3[N+](=O)[O-])c2)cc1`, -2.91%; to `NC(N)=NCCCc1cn(CC(=O)N2CCNCC2)nn1`, -3.67%.
With `COc1cc(C2C(C(=O)c3sc(C)nc3C)=C(O)C(=O)N2CCN(C)C)cc(OC)c1OC` (configuration not stated) the figure was 0.65%.
On to `Cc1ccc(/C=N/NC(=O)COc2ccccc2-c2ccccc2)cc1`, for which the inhibition is -8.44%.
With `Cc1sc(NC(=O)C2C3CCC(O3)C2C(=O)O)c(C(=O)OC(C)C)c1-c1ccc(Cl)cc1` (configuration not stated) the figure was 6.11%; with `COc1ccccc1NS(=O)(=O)c1ccc(C(=O)N2CCN(c3ccccc3O)CC2)cc1`, 3.47%.
With `O=C(NC1CCCC1)C1CC(=O)N(c2ccc(F)cc2)C1` (configuration not stated) the figure was 2.14%; with `C=CCC(NCCCO)c1cccc(OC)c1OC` (configuration not stated), -0.64%; with `O=C(O)CC(c1ccccc1F)N1Cc2ccccc2C1=O` (configuration not stated), 1.06%.
With `O=C(CCCN=C1NS(=O)(=O)c2ccccc21)OCC(=O)c1ccc(F)c(F)c1` the figure was 1.93%; with `Cc1cc(NC(=O)Nc2c[nH]c(=O)[nH]c2=O)ccc1Br`, -0.76%; with `O=c1c2ccccc2nc2n1C(CSCc1cccc(C(F)(F)F)c1)CS2` (configuration not stated), -3.32%.
`COc1ccc(Br)cc1/C=N/Nc1ccc(S(=O)(=O)Nc2ccccc2C(=O)O)cc1[N+](=O)[O-]`: the inhibition is 35.8% (active).
With `CN1CCC(N(C)C(=O)c2ccc(Cl)c(S(=O)(=O)Nc3ccc(Cl)cc3)c2)CC1` the figure was -0.08%.
To `CCc1cccc(C)c1NS(=O)(=O)c1c(C)nc2sccn2c1=O` belongs -0.01%; to `CCn1c(SCC(=O)N2CCCC2=O)nc2ccccc21`, -0.5%.
Regarding `CCOc1ccc(Br)cc1S(=O)(=O)Nc1cccc(S(=O)(=O)N(CC)CC)c1`, the inhibition was -0.11%.
For `Cc1cc(=O)n2nc(N3CCCC(C(=O)NCc4cccc(Cl)c4)C3)sc2n1` (configuration not stated), the inhibition was -0.02%.
As to `CC(=O)N1CCc2ccc(N)cc21`, the inhibition was -0.55%.
With `CC(=O)c1c(C)[nH]c(C(=O)CN2C(=O)NC(C)(C)C2=O)c1C` the figure was 2.12%.
To `COC(=O)c1cc(N2CCNCC2)nc2ccccc12` belongs 1.6%; to `CCOC(=O)C1CCN(C(=O)Nc2ccc(C)c(Cl)c2)CC1`, 0.52%; to `Cc1ccccc1C(=O)NNC(=O)CN1C(=O)c2ccccc2C1=O`, 0.77%.
To `O=C(Oc1cccc(N2C(=O)C3C4c5ccccc5C(c5ccccc54)C3C2=O)c1)c1ccco1` (configuration not stated) belongs 34.9% (active); to `CC(=O)c1nn(-c2cccc(C(F)(F)F)c2)c(=O)[nH]c1=O`, -0.12%; to `C=CCN(C(=O)Cn1ncc2c1-c1cc(C)ccc1OC2)c1ccccc1`, -2.66%.
Regarding `Cc1nc(NC(=O)c2ccc3c(c2)OCCO3)ccc1Br`, the inhibition is -9.56%.
With `CN(c1ccccn1)c1ncnc2[nH]ncc12` the figure was 0.01%; with `CCOC(=O)C1CN(S(=O)(=O)c2ccc(F)cc2)C1`, -3.17%; with `COc1ccc(OC)c(NC(=O)c2cccc(S(=O)(=O)N3CCN(C(C)=O)CC3)c2)c1`, -0.51%.
As to `CCOC(=O)C1=NN(c2ccc(Cl)cc2)/C(=C/C2=NCCc3cc(OC)c(OC)cc32)S1`, the inhibition is 3.17%.
With `C[C@H](CO)N1C[C@H](C)[C@@H](CN(C)C(=O)NC2CCCCC2)Oc2ccc(NC(=O)c3ccncc3)cc2C1=O` the figure was -0.14%; with `Cc1ccc(S(=O)(=O)N/N=C(\c2ccccc2)C2CC2)cc1`, 0.32%; with `O=[N+]([O-])c1cc(S(=O)(=O)CCCN2CCOCC2)ccc1F`, -0.41%.
Turning to `COc1ccc(C(=O)NCc2ccc(C)cc2)cc1S(=O)(=O)N1CCCC1`, the inhibition is -0.31%.
As to `CC(OC(=O)c1cc2ccccc2o1)C(=O)Nc1ccc(N2CCOCC2)cc1` (configuration not stated), the inhibition was -1.16%.
For `Cc1ccccc1CSc1nnc(Cn2c(=O)sc3ccccc32)n1C`, the inhibition was 0.6%.
With `Cc1ccc(OC(=O)c2c(C)nn(-c3ccccc3)c2C)cc1` the figure was -9.87%; with `O=C(NNC(=O)c1ccccc1O)c1ccccc1O`, 3.19%.
Consider `CC1Cc2ccccc2N1C(=O)c1cc2sccc2n1Cc1ccccc1` (configuration not stated), for which the inhibition is -8.28%.
To `O=C1C=C(NCCNc2c(F)c(F)c(CO)c(F)c2F)CCC1` belongs 0.21%; to `CCCN1C(=O)C(NS(=O)(=O)c2ccc(N)cc2)(C(F)(F)F)C(C(=O)OC)=C1C` (configuration not stated), 0.93%.
To `Cc1ccccc1C(=O)N1CCC(C(=O)Nc2ccc(S(=O)(=O)N(C)C(C)C)cc2)CC1` belongs -0.44%; to `COc1ccc(/C=C/CN2CCN(Cc3ccc(C)cc3)C(CCO)C2)cc1` (configuration not stated), -2.8%.
With `Cc1nn(C)c(C)c1CN(C(=O)CCc1nnc(Cc2c[nH]c3ccccc23)o1)C(C)C` the figure was 1.36%; with `CCOc1ccccc1OCCCNCc1ccccc1`, -2.73%.
Consider `Nc1ccc(Cl)c(S(=O)(=O)Nc2ccccc2Cl)c1`, for which the inhibition is 2.95%.
With `COc1ccc(C(=O)CN2C(=O)NC3(CCc4ccccc43)C2=O)c(OC)c1` (configuration not stated) the figure was -2.52%; with `COc1cc(NC(=O)CCS(=O)(=O)c2ccc3c(c2)oc(=O)n3C)cc(OC)c1`, -2.39%.
With `C/C(=N\OCC(=O)Nc1ccc(Br)cc1)c1cccs1` the figure was -7.81%; with `COc1cc(CCC(=O)N2CCN(c3ccccc3Cl)CC2)cc(OC)c1OC`, -2.89%.
With `COCCCNC(=O)[C@H]1N2C(=O)c3ccccc3C2SC1(C)C` (some centres not stated) the figure was -1.33%; with `CCCCn1c(N)c(N(CC(C)C)C(=O)C2CSC3(C)CCC(=O)N23)c(=O)[nH]c1=O` (configuration not stated), 0.2%.

As usually defined, the inhibition is the drop in the measured response relative to a control, in per cent.
